Test system: Vero E6 infected with SARS-CoV-2
Assay: inhibition of SARS-CoV-2 cytopathic effect; higher = more antiviral protection, active = above 15
Details: 48 h

Measured: inhibition of SARS-CoV-2 cytopathic effect

Cn1nnc(-c2ccc(-c3ccc(N4C[C@H](COP(=O)(O)O)OC4=O)cc3F)cn2)n1 [tedizolid-phosphate]
inactive: 1 nM -1.65% | 8.33 nM -1.24% | 100 nM -0.65% | 833.33 nM 1.74% | 10000 nM 1.44%

O=C1S/C(=C\c2ccc(OCc3cccc(B(O)O)c3)cc2)C(=O)N1Cc1ccc(F)cc1
inactive: 1 nM -1.35% | 8.33 nM 1.46% | 100 nM 0.45% | 833.33 nM 3.95% | 10000 nM -1.14%

O=C1NC(=O)[C@@H](c2cn3c4c(cccc24)CCC3)[C@@H]1c1c[nH]c2ccccc12 [tivantinib]
inactive: 1 nM -0.36% | 8.33 nM -0.11% | 100 nM -2.57% | 833.33 nM -1.94% | 10000 nM 2.92%

CC1(C)NC(=O)N(c2ccc([N+](=O)[O-])c(C(F)(F)F)c2)C1=O [nilutamide]
inactive: 1 nM 3.3% | 8.33 nM 1.17% | 100 nM 0.03% | 833.33 nM -2.17% | 10000 nM 1.01%

Clc1cc(Cl)c(OCC#CI)cc1Cl [haloprogin]
inactive: 1 nM -0.57% | 8.33 nM -1.3% | 100 nM -0.9% | 833.33 nM 4.17%
active: 10000 nM 15.9%

CN1C(=O)C(F)=C[C@]2(C)[C@H]3CC[C@]4(C)[C@@H](C(=O)NCc5nc6cccnc6[nH]5)CC[C@H]4[C@@H]3CC[C@@H]12
inactive: 1 nM 0.34% | 8.33 nM -0.43% | 100 nM -0.05% | 833.33 nM 2.35% | 10000 nM 1.08%

Cc1cc(OCc2nc(-c3ccccc3Cl)cs2)ccc1OCC(=O)O [GPR120-modulator-1]
inactive: 1 nM -0.13% | 8.33 nM 2.43% | 100 nM -1.19% | 833.33 nM -1.62% | 10000 nM -2.32%

Cn1cnc2c1c(=O)[nH]c(=O)n2C [theobromine]
inactive: 1 nM -1.8% | 8.33 nM 1.86% | 100 nM 1.32% | 833.33 nM 1.3% | 10000 nM -1.36%

OCCN1CCN(CCCN2c3ccccc3Sc3ccc(Cl)cc32)CC1 [perphenazine]
inactive: 1 nM 1.39% | 8.33 nM 1.94% | 100 nM 0.83% | 833.33 nM -2.86% | 10000 nM 2.67%

c1ccc(-c2ccc(C(c3ccccc3)n3ccnc3)cc2)cc1 (stereo not given) [bifonazole]
inactive: 1 nM 3.05% | 8.33 nM 3.28% | 100 nM 4.39% | 833.33 nM -11.6%
active: 10000 nM 15.4%

Cc1csc(NC(=O)CSc2ccc(-c3ccccc3)nn2)n1
inactive: 1 nM 6.45% | 8.33 nM -1.88% | 100 nM -1.71% | 833.33 nM -1.48% | 10000 nM 12.2%

COc1cc2c(cc1OC(C)C)[C@H](c1ccc(Cl)cc1)N(c1ccc(N(C)C[C@H]3CC[C@H](N4CCN(C)C(=O)C4)CC3)cc1)C(=O)C2
inactive: 1 nM -0.21% | 8.33 nM 1.25% | 100 nM 2.45% | 833.33 nM 2.4% | 10000 nM 2.39%

CN(C)CCc1ccc(O)cc1 [hordenine]
inactive: 1 nM 0.04% | 8.33 nM -0.27% | 100 nM 0.47% | 833.33 nM -2.27% | 10000 nM -0.68%

C[C@H](N)Cn1ccc2cc(F)c(Cl)cc21
inactive: 1 nM 1.25% | 8.33 nM 4.09% | 100 nM 1.91% | 833.33 nM -2.16% | 10000 nM -0.64%

COc1ccc(CN(CCN(C)C)c2ncccn2)cc1 [thonzylamine]
inactive: 1 nM 0.64% | 8.33 nM 0.52% | 100 nM 0.24% | 833.33 nM 3.55% | 10000 nM -0.17%

Cc1ccc2c(=O)c3ccccc3n(CCCN)c2c1C
inactive: 1 nM 3.67% | 8.33 nM 4.23% | 100 nM -0.41% | 833.33 nM 1.46% | 10000 nM -13.1%

CN1CCN(C(=O)C2C(C(=O)O)[C@H]3CC[C@@H]2O3)CC1 (stereo not given in full)
inactive: 1 nM -1.86% | 8.33 nM 0.2% | 100 nM 0.49% | 833.33 nM 0.2% | 10000 nM -0.43%

Nc1nc2ccc(OC(F)(F)F)cc2s1 [riluzole]
inactive: 1 nM -0.39% | 8.33 nM -3.06% | 100 nM 0.81% | 833.33 nM 3.82% | 10000 nM 1.88%

COc1ccc(COc2ccc(Cc3cnc(N)nc3N)cc2OC)cc1
inactive: 1 nM -0.78% | 8.33 nM -1.56% | 100 nM -0.01% | 833.33 nM 0.11% | 10000 nM 0.48%

C=CCN(C)CCCCCCOc1ccc(C(=O)c2ccc(Br)cc2)c(F)c1
inactive: 1 nM 0.63% | 8.33 nM 1.12% | 100 nM 2.12% | 833.33 nM 0.47% | 10000 nM 13.8%

CCCCc1nc(Cl)c(CO)n1Cc1ccc(-c2ccccc2-c2nnn[nH]2)cc1 [losartan]
inactive: 1 nM 0.46% | 8.33 nM 1.87% | 100 nM -0.81% | 833.33 nM -2.88% | 10000 nM -1.4%

CC1C(=O)OC2C(O)C34C5CC(C(C)(C)C)C36C(OC(=O)C6O)OC4(C(=O)O5)C12O (stereo not given) [ginkgolide-B]
inactive: 1 nM 1.36% | 8.33 nM 0.56% | 100 nM -1.98% | 833.33 nM 2.69% | 10000 nM 0.1%

O=[N+]([O-])c1nccn1CC(O)CN1CCCCC1 (stereo not given) [pimonidazole]
inactive: 1 nM 0.08% | 8.33 nM 0.87% | 100 nM 1.45% | 833.33 nM 2.08% | 10000 nM -0.59%

Cc1ccc(S(=O)(=O)Nc2ccc3c(c2)c(C(=O)C(F)(F)F)cn3CC(=O)N[C@@H](CC(C)C)C(=O)O)cc1
inactive: 1 nM 0.38% | 8.33 nM -1.93% | 100 nM -1.37% | 833.33 nM 0.8% | 10000 nM 3.55%

COc1cc(C(=S)N2CCOCC2)cc(OC)c1OC [sulmetozine]
inactive: 1 nM -6.81% | 8.33 nM -0.82% | 100 nM 1.75% | 833.33 nM -0.02% | 10000 nM 2.55%

CN/C(=N\S(=O)(=O)c1ccc(Cl)cc1)N1C[C@H](c2ccccc2)C(c2ccc(Cl)cc2)=N1 (racemic)
inactive: 1 nM -2.29% | 8.33 nM -0.66% | 100 nM -0.25% | 833.33 nM 1.24% | 10000 nM -3.73%

CC(=O)CC(=O)O [lithium-acetoacetate]
inactive: 1 nM -0.56% | 8.33 nM -0.05% | 100 nM 1.48% | 833.33 nM 1.82% | 10000 nM 0.27%

CO[C@H]1CC[C@H](N2C(=O)CNc3ncc(-c4ccc(C(C)(C)O)nc4)nc32)CC1
inactive: 1 nM 0.96% | 8.33 nM -0.05% | 100 nM 0.58% | 833.33 nM -3.48% | 10000 nM -14.6%

O=C(Nc1ccccc1)c1cc([N+](=O)[O-])ccc1Cl
inactive: 1 nM 1.34% | 8.33 nM 2.14% | 100 nM 0.85% | 833.33 nM -0.67% | 10000 nM -0.39%

OC[C@H]1O[C@@H](n2cnc3c(NC4CCCC4)ncnc32)[C@H](O)[C@@H]1O [N6-cyclopentyladenosine]
inactive: 1 nM 0.37% | 8.33 nM 0.93% | 100 nM 1.63% | 833.33 nM 4.59% | 10000 nM 1.5%

O=C(c1ccc(/C=C/c2n[nH]c3ccccc23)cc1)N1CCNCC1
inactive: 1 nM 0.11% | 8.33 nM 1.26% | 100 nM 0.85% | 833.33 nM 0.22% | 10000 nM -1.99%

CS(=O)(=O)c1ccc(-c2cnc(N)c(C(=O)Nc3ccccc3)n2)cc1
inactive: 1 nM 1.3% | 8.33 nM -2.14% | 100 nM 1.58% | 833.33 nM 0.67% | 10000 nM 2.65%

CC(C(=O)O)c1ccc2c(c1)Cc1ccccc1-2 (stereo not given) [cicloprofen]
inactive: 1 nM 1% | 8.33 nM 0.42% | 100 nM 2.68% | 833.33 nM 1.95% | 10000 nM 4.16%

C[C@]1(COc2ccc(N3CCC(Oc4ccc(OC(F)(F)F)cc4)CC3)cc2)Cn2cc([N+](=O)[O-])nc2O1 [delamanid]
inactive: 1 nM -0.82% | 8.33 nM 0.01% | 100 nM -1.12% | 833.33 nM 2.83% | 10000 nM 1.84%

Cn1c(=O)c2c(ncn2CCO)n(C)c1=O [etofylline]
inactive: 1 nM 0.6% | 8.33 nM 0.32% | 100 nM -0.66% | 833.33 nM -1.82% | 10000 nM -1.01%

From the supplement of paper PMC13380429
